The compounds below were run on Staphylococcus aureus MW2 delta-mecA (mecA-) (assay: normalized GFP fluorescence (growth of mecA- strain) (fraction of control range); higher = more growth of mecA- strain). Conditions: compound concentration: 150 uM; cefoxitin: subinhibitory; fluorescent label: GFP.
Summary of the method: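 Pre-induced S. aureus MW2 cells with the gene (DsRed) and without it (GFP) were mixed 1:1 in LB holding a subinhibitory antibiotic dose set daily and grown on 150 μM compound (1.5% DMSO) in 1536-well plates, single replicate, for 20 h at 37 °C. DsRed (540/590) and GFP (485/520) readings were scaled per plate between single-strain control medians. Plates with high untreated ratios and rows with DsRed/GFP >10 were excluded.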
With `CC(=O)OCC(CCn1cnc2cnc(N)nc21)COC(C)=O` the “normalized GFP fluorescence” value was 0.204. In the case of `C[C@H]1[C@H](OC(=O)CCC(=O)O)O[C@@H]2O[C@@]3(C)CC[C@H]4[C@H](C)CC[C@@H]1[C@@]24OO3`, the “normalized GFP fluorescence” value is reported as 0.737. In the case of `CCCCNC(=O)NS(=O)(=O)c1ccc(C)cc1`, the “normalized GFP fluorescence” value is reported as 0.18. For `C1CCC(C(CC2CCCCN2)C2CCCCC2)CC1` (configuration not stated), the “normalized GFP fluorescence” value was 0.000248. For `CCN(CC)CCCC(C)Nc1ccnc2cc(Cl)ccc12` (configuration not stated), the “normalized GFP fluorescence” value was 0.506. For `CNC(=C[N+](=O)[O-])NCCSCc1csc(CN(C)C)n1`, the “normalized GFP fluorescence” value was 0.575. In the case of `CC(=O)Oc1ccc(C(c2ccc(OC(C)=O)cc2)c2ccccn2)cc1`, the “normalized GFP fluorescence” value is reported as 0.399. `CCOC(=O)C1=C(COCCN)NC(C)=C(C(=O)OC)C1c1ccccc1Cl` (configuration not stated) was tested, and the “normalized GFP fluorescence” value was -0.0144. For `Cc1ccc([C@@H]2O[C@H](CO)[C@@H](O)[C@H](O)[C@H]2O)cc1Cc1ccc(-c2ccc(F)cc2)s1` [Canagliflozin], the “normalized GFP fluorescence” value was -0.0143. `COC(=O)C1=C(C)NC(C)=C(C(=O)OC)C1c1ccccc1[N+](=O)[O-]` was tested, and the “normalized GFP fluorescence” value was 0.0465. With `CCN(CC)CCNC(=O)c1ccc(N)cc1` the “normalized GFP fluorescence” value was 0.328. For `Cc1ccc(Nc2nccc(N(C)c3ccc4c(C)n(C)nc4c3)n2)cc1S(N)(=O)=O` [Pazopanib], the “normalized GFP fluorescence” value was 0.64. For `CN(C)CCC(c1ccccc1)c1ccccn1` (configuration not stated), the “normalized GFP fluorescence” value was 0.504. `CN1CCCN=C1/C=C/c1cccc(O)c1` was tested, and the “normalized GFP fluorescence” value was 0.279. For `CC(C)(C)NC[C@H](O)COc1nsnc1N1CCOCC1`, the “normalized GFP fluorescence” value was 0.208. For `CCCCCCNC(=O)n1cc(F)c(=O)[nH]c1=O` [Carmofur], the “normalized GFP fluorescence” value was 0.605. With `CC[C@]1(O)C[C@@H]2CN(CCc3c([nH]c4ccccc34)[C@@](C(=O)OC)(c3cc4c(cc3OC)N(C)[C@H]3[C@@](O)(C(=O)OC)[C@H](OC(C)=O)[C@]5(CC)C=CCN6CC[C@]43[C@@H]65)C2)C1` [Vinblastine] the “normalized GFP fluorescence” value was 0.0776.

Reference: the supplement of paper PMC7695840
